Compound activity: PubChem, National Center for Advancing Translational Sciences (NCATS)
Compounds with a hit are over-represented: about 1.9% of the library has one in this group of screens.
ERK EGF inh: qHTS Assay for Inhibitors of the ERK Signaling Pathway using a Homogeneous Screening Assay; Stimulation with EGF. 0.41% of 130,000 active. Potency, µM (top dose mostly 11.5 µM), usual class: inhibitors. HEK293-V1b, EGF-stimulated phospho-ERK AlphaScreen. AID 1454, 2008; also: nearly all actives have a fitted effect of over 55% in size
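EGF-stimulated (25 nM, 5 min) phospho-ERK in HEK293 cells stably expressing V1b, cells pretreated 30 min with compound at 37C. Homogeneous AlphaScreen read on lysates.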
IMPase Li cell: qHTS Assay for Identifying the Cell-Membrane Permeable IMPase Inhibitors: Potentiation with Lithium; CHO-M1 cells, IP1 TR-FRET (IP-One), carbachol + lithium; Potency, µM (top dose mostly 59.4 µM), hits mostly inhibitors; 0.35% of 210,000 active; AID 1457, 2008;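 also: IP1 builds up when IMPase is blocked and the TR-FRET signal falls; nearly all actives have a fitted effect of over 50% in size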
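Steps: plate 2000 CHO-M1 cells per well and culture 16–30 h; add compound and lithium; incubate 30 min, 37C; add d2-IP1 tracer and Eu cryptate anti-IP1 antibody in lysis buffer; read after 10 min at room temperature.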
HTT ATP protect: qHTS Multiplex Assay to Identify Dual Action Probes in a Cell Model of Huntington: Cytoprotection (ATP); PC12 HTT-Q103 induced, cytoprotection, ATP luminescence, 40 h; 0.14% of 230,000 active; AID 1471, 2008; Potency, µM (series often up to 56.4 µM), usual class: activators; also: nearly all actives have a fitted effect of over 45% in size
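Compounds were screened for protection of PC12 cells against cell death after tebufenozide induction (100 nM final) of mutant Huntingtin exon 1 (Q103) fused to GFP.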
HTT aggregate: qHTS Multiplex Assay to Identify Dual Action Probes in a Cell Model of Huntington: Aggregate Formation (GFP). PC12 HttQ103-GFP aggregates, Acumen cytometry, 40 h. 1.1% of 220,000 active. Potency, µM (top dose mostly 46.1 µM), most hits filed as inhibitors; also: nearly all actives have a fitted effect of over 60% in size
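Aggregate formation scored by laser-scanning cytometer (488 excitation, 500–530 emission) in lysed PC12 cells expressing Q103-GFP after 100 nM tebufenozide induction; library tested in dose series, with ATPLite reagent added in the multiplex.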
NPSR antagonist: qHTS Assay for Antagonists of the Neuropeptide S Receptor: cAMP Signal Transduction. Q6W5P4. 1% of 220,000 active. CHO-NPSR cells, cAMP TR-FRET, antagonist mode. Potency, µM (doses to about 38.3 µM), hits mostly inhibitors; also: nearly all actives have a fitted effect of over 50% in size
Target sequence (Q6W5P4 whole entry, looked up): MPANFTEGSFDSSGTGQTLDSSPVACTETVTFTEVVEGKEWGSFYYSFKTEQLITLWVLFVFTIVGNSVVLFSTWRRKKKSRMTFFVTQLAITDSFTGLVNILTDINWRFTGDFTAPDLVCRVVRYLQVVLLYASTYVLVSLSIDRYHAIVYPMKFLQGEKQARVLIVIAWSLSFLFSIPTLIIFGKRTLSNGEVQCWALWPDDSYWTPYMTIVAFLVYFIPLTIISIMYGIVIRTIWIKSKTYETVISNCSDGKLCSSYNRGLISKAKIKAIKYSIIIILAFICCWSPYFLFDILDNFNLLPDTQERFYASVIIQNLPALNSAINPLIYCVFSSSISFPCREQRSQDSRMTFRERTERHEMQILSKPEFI
Each line names hits and unclear results; the compound was inactive in the other large screens; ! = not active in a repeat. Calls follow the shape of the dose curve; as a rule, active = well fitted curve in the direction sought with a large enough effect; inconclusive = small, poorly fitted or top-dose-only effect, or another doubt; inactive = no such curve, though single readings can be large; an effect the other way counts as inactive or inconclusive.

O=C(Nc1ccccc1)c1cc2ccccc2c(=O)s1	HTT aggregate 11.2µM (no result: HTT ATP protect)
O=C1C2=C(S[C@@H]3O[C@H](CO)[C@@H](O)[C@H](O)[C@H]3O2)C(=O)c2ccccc21	none (no result: HTT aggregate, NPSR antagonist)
CCOC(=O)c1ccc(NC2=CC(=O)C(=O)c3ccccc32)cc1	HTT aggregate inconclusive (no result: ERK EGF inh)
C=CCOn1c(C)c(C(C)=O)c2c3nonc3ccc21	HTT aggregate 11.2µM
Cn1nc(C(F)(F)F)c(C#N)c1N1CCN(c2ccccc2)CC1	HTT aggregate 1.41µM (no result: ERK EGF inh)
O=C(NCCCc1nc2ccccc2[nH]1)c1ccc(F)cc1	HTT ATP protect 0.355µM, HTT aggregate inconclusive
CCCN1C(=O)/C(=C/c2ccc(N3CCOCC3)cc2)NC1=S	none
Cc1c(C(=O)N2CCC(C)CC2)sc2ncnc(N(C)c3ccccc3)c12	HTT aggregate 20µM
Cn1nc(C(F)(F)F)c(C#N)c1N1CCN(c2ccc(F)cc2)CC1	HTT aggregate 11.2µM (no result: ERK EGF inh)
Oc1ccc(Br)cc1-c1nc2cnccn2c1NC1CCCC1	HTT aggregate 20µM (no result: ERK EGF inh)
N#CC(C#N)=C1C=CC=CN1/C(=C\c1ccccc1Cl)C(=O)c1ccccc1	ERK EGF inh inconclusive, HTT aggregate inconclusive, NPSR antagonist 7.9µM (no result: HTT ATP protect)
O=C1C(Cl)=C(NCCN2CCCCC2)C(=O)c2ccccc21	HTT aggregate inconclusive, NPSR antagonist inconclusive
Cc1ccc(NC2=C(Cl)C(=O)c3ccccc3C2=O)cc1	HTT aggregate 10µM (no result: ERK EGF inh, IMPase Li cell)
COc1ccc(C(=O)Nc2ccc(N3CCN(c4ccc(OC)cc4)CC3)c(C#N)c2)cc1	IMPase Li cell 1.8µM, NPSR antagonist 3.2µM (no result: ERK EGF inh)
CCc1cc2cc3c(cc2nc1SCC(=O)Nc1nnc(C)s1)OCCO3	IMPase Li cell 13µM (no result: ERK EGF inh)
COc1cc(NC(=O)c2cc3nc(C)cc(C)n3n2)c(OC)cc1Cl	HTT ATP protect 14µM (no result: ERK EGF inh, HTT aggregate)
Cn1c(=O)c2c(nc(Oc3ccc4ccccc4c3)n2C)n(C)c1=O	HTT aggregate 1.4µM (no result: ERK EGF inh)
CCOc1cc(/C=C2/SC(=S)NC2=O)ccc1OC(=O)c1ccco1	HTT aggregate 14µM
COc1ccc(Br)cc1-c1noc(-c2ccccc2F)n1	HTT aggregate 4µM (no result: ERK EGF inh)
COC(=O)c1ccc(C(=O)OC)c(NC(=O)COC(=O)c2ccccc2OC)c1	IMPase Li cell 11µM, HTT aggregate inconclusive
O=Cc1ccccc1Oc1ccccc1	none
O=C(O)c1ccc(CNc2ccccc2C(=O)O)cc1	IMPase Li cell 10µM (no result: ERK EGF inh)
COC(=O)c1sc(NC(=O)c2c(OC)cccc2OC)c(C#N)c1C	IMPase Li cell 11µM
O=C(Nc1ccc(O)cc1)c1cc2ccccc2c(=O)s1	none
CCNC1=C(Cl)C(=O)c2ccccc2C1=O	HTT aggregate 13µM
CCN1/C(=C/c2cc[n+](C)cc2)C=Cc2cc(C)ccc21	ERK EGF inh 16µM, HTT aggregate 8.9µM
CC1CCCc2sc3ncn(N)c(=N)c3c21 (centres undefined)	HTT aggregate 1.4µM
Nc1cccc(-c2cn3cccnc3n2)c1	none
COc1cccc(-n2nc3c(=S)[nH]nc(C)c3c2C)c1	IMPase Li cell inconclusive (no result: ERK EGF inh)
COc1ccc(-n2c(=O)c(C)nc3cnc(Oc4ccccc4)nc32)cc1	none (no result: HTT aggregate, NPSR antagonist)
O=C1C(Cl)=C(Nc2ccc(O)cc2)C(=O)c2ccccc21	ERK EGF inh inconclusive, HTT aggregate inconclusive, NPSR antagonist inconclusive (no result: IMPase Li cell)
OC1(c2cccc(C(F)(F)F)c2)CCN(c2ncnc3c2[nH]c2ccc(F)cc23)CC1	HTT aggregate inconclusive, NPSR antagonist 13µM (no result: ERK EGF inh)
CC(=O)CSc1nc(N)c(C#N)c(-c2cccs2)c1C#N	HTT aggregate 14µM (no result: ERK EGF inh)
COCCN(CCOC)c1nc(C)nc2c1nc(-c1ccccc1)n2CCN(C)C	none (no result: HTT aggregate, NPSR antagonist)
O=C(NC1CCS(=O)(=O)C1)/C(=C/c1ccco1)NC(=O)c1ccccc1 (centres undefined)	HTT ATP protect 0.14µM, HTT aggregate 0.18µM
N#Cc1c(N)nc(SCC(=O)C23CC4CC(CC(C4)C2)C3)c(C#N)c1-c1ccc(Cl)cc1	IMPase Li cell 3.5µM, NPSR antagonist 3.2µM (no result: ERK EGF inh)
COc1cc2c(cc1OC)OC(C)(C)C=C2	none (no result: HTT aggregate, NPSR antagonist)
COc1ccc(-c2nc(-c3ccccc3OC)no2)cc1OC	NPSR antagonist inconclusive (no result: ERK EGF inh)
Cc1cc2cc3c(cc2nc1SCC(=O)Nc1nc(C)c(C)s1)OCO3	IMPase Li cell 8.9µM (no result: ERK EGF inh)
CC(=O)NCCNc1ncncc1-c1ccccc1C	none (no result: ERK EGF inh, HTT aggregate, NPSR antagonist)
CC1CCC(C(C)C)C(OC(=O)C2=C3c4ccccc4S(=O)(=O)N3CC2)C1 (centres undefined)	NPSR antagonist 10µM
CCCN1C(=O)/C(=C/c2ccc(OCC(=O)OCC)cc2)NC1=S	ERK EGF inh 32µM
CCCCN(c1ccccc1)c1ncnc2nc[nH]c12	HTT aggregate inconclusive
O=C1[C@@H]2C=CC=CC2=NC(=S)N1CCN1CCC(=C(c2ccc(F)cc2)c2ccc(F)cc2)CC1	none (no result: ERK EGF inh, IMPase Li cell, HTT aggregate, NPSR antagonist)
CSc1cc(/C=N/O)c(SC)s1	HTT aggregate 13µM (no result: ERK EGF inh)
Cc1n[nH]c(=S)c2nn(-c3ccccc3)c(C)c12	IMPase Li cell 14µM, NPSR antagonist inconclusive (no result: ERK EGF inh)
COc1cc(/C=C2\CC/C(=C\c3cc(OC)c(O)c(OC)c3)C2=O)cc(OC)c1O	HTT aggregate inconclusive
CN1/C(=C\C(=O)c2cccs2)Sc2ccccc21	HTT aggregate 16µM (no result: ERK EGF inh, IMPase Li cell)
O=C(O)c1ccccc1NCc1ccncc1	none (no result: ERK EGF inh)
Cc1ccc(-c2nc(NC(=O)CSc3nnnn3-c3ccccc3)ns2)cc1	IMPase Li cell 10µM (no result: ERK EGF inh)
CNC(=S)NNC(=O)c1sccc1OCc1ccc(Cl)cc1Cl	none (no result: ERK EGF inh)
Cc1nc(N2CCCCC2)c2c(C)c(C(=O)Nc3ccccc3C(F)(F)F)sc2n1	none
CC(=O)c1ccc(Oc2nc3c(c(=O)n(C)c(=O)n3C)n2C)cc1	HTT ATP protect inconclusive, HTT aggregate inconclusive
Cc1cc(/C=C2\NC(=S)N(C)C2=O)ccc1N1CCCC1	NPSR antagonist inconclusive
O=c1c2ccccc2sc2c(CO)ccc(NCCN3CCCCC3)c12	none (no result: ERK EGF inh, HTT aggregate, NPSR antagonist)
COC(=O)N1C2(C=CC1(C)C(=O)NCc1ccc(N(C)C)cc1)CCCCC2 (centres undefined)	none (no result: HTT aggregate, NPSR antagonist)
O=Cc1ccccc1OCCOc1ccccc1C=O	HTT aggregate 35.5µM
